Sampled rows, rich in hits. Any-hit rate of the full collection: about 12%.
VP16 counter – inhibits Gal4-VP16 luciferase reporter, ROR gamma counter-screen. Drosophila S2 Gal4-VP16 UAS-luciferase, luminescence, 20 h. Potency, µM (doses to about 53.6 µM), most hits filed as inhibitors. 310,000 tested, 3.5% active. AID 2546;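 further: Gal4-VP16 expression switched on by copper sulfate through the metallothionein promoter; nearly all actives have a fitted effect of over 50% in size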
RORg inh – ROR gamma (mouse) transcription inhibition; P51450; Drosophila S2 Gal4-RORgamma UAS-luciferase reporter, 20 h; Potency, µM (top dose mostly 53.6 µM), most hits filed as inhibitors; 310,000 tested, 5.4% active; AID 2551; further: nearly all actives have a fitted effect of over 60% in size
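Using a luciferase readout, inhibitors were identified by reduced reporter activity in Drosophila cells coexpressing a copper-inducible Gal4–ROR gamma fusion and UAS-driven Photinus luciferase, incubated 20 hr after 700 uM copper sulfate.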
Sfp inh – inhibitors of Bacillus subtilis Sfp phosphopantetheinyl transferase; 310,000 tested, 3.5% active; AID 1490; Biochemical Sfp PPTase activity, qHTS; Potency, µM, actives largely listed as inhibitors; Q9F4F7;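 further: the enzyme is Sfp with the accession as filed and its product quenches rhodamine fluorescence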
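Step 1, compound plus 15 nM Sfp-PPTase, 15 min, room temperature. Step 2, add rhodamine-CoA (5 uM) and BHQ-2-YbbR (12.5 uM). Step 3, read 525/598 nm fluorescence at 0 and 30 min.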
PLK1 PBD inh – blocks phosphopeptide binding to human PLK1 polo-box domain; P53350; Plk1 PBD binding of FITC phosphopeptide, fluorescence polarization; Potency, µM, actives largely listed as inhibitors; 360,000 tested, 2.8% active; AID 720504; further: series mostly up to about 57 µM; nearly all actives have a fitted effect of over 65% in size
ALDH1A1 inh – blocks purified human ALDH1A1 activity. 220,000 tested, 7.3% active. P00352. Potency, µM (top dose mostly 75.3 µM), actives largely listed as inhibitors. Purified ALDH1A1, NADH fluorescence, propionaldehyde substrate; active means well fitted inhibition curve with a large enough effect, not every such curve was filed as active; inconclusive means small, poorly fitted or top-dose-only effect, or another doubt; inactive means no such curve, though single readings can be large or run the other way
Target sequence (P00352 whole entry, looked up): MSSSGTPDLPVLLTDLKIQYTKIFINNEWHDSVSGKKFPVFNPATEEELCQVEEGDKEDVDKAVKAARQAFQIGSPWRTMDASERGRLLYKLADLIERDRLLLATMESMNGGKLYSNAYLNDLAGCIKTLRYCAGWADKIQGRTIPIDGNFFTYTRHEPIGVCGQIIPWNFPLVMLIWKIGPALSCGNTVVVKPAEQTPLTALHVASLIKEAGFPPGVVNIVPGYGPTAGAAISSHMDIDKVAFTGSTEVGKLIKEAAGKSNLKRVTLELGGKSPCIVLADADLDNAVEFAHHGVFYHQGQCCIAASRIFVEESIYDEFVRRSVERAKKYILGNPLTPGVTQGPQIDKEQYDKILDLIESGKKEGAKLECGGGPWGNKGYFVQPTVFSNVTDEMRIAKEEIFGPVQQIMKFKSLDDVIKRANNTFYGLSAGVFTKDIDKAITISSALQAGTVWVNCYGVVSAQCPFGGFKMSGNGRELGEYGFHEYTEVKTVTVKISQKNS
Each line names hits and unclear results; the compound was inactive in the other large screens. Unless noted, the call rests on the fitted dose curve; in most records, active means well fitted curve in the direction sought with a large enough effect; inconclusive means small, poorly fitted or top-dose-only effect, or another doubt; inactive means no such curve, though single readings can be large; an effect the other way counts as inactive or inconclusive.

COc1ccc(C(=O)OC(C)C(=O)NCC2CCCCC2)cc1S(=O)(=O)N1CCOCC1 (configuration not stated)	none (no result: VP16 counter, RORg inh, Sfp inh, ALDH1A1 inh)
Nc1nc(-c2cccc(F)c2)cs1	PLK1 PBD inh 10.6µM
Nc1nc(N)nc(-c2cc(O)ccc2O)n1	none (no result: VP16 counter, RORg inh, Sfp inh, ALDH1A1 inh)
OC[C@@H]1CN(Cc2cccnc2)C[C@H](n2cnc3c(N4CCN(c5ccccc5)CC4)ncnc32)O1	none (no result: VP16 counter, RORg inh, Sfp inh, ALDH1A1 inh)
Cc1cc(Cl)ccc1NC(=O)CCC(=O)N/N=C/c1cc([N+](=O)[O-])ccc1O	RORg inh inconclusive
CC[C@@H](C)C(N)C(=O)O (some centres not stated)	none (no result: PLK1 PBD inh, ALDH1A1 inh)
COC(=O)c1ccnc(SCC(=O)c2ccccc2)c1	none
CCc1c(C)nc(N2CCN(c3ccc(Cl)cc3)CC2)[nH]c1=O	PLK1 PBD inh 24µM (no result: ALDH1A1 inh)
CC1=NNC(=O)C1C(c1ccccc1)C1C(=O)NN=C1C (configuration not stated)	Sfp inh inconclusive, ALDH1A1 inh 31.6µM (no result: PLK1 PBD inh)
Cc1ccc(N=Nc2c(N)[nH]n3c(=O)cc(C)nc23)cc1	RORg inh 10µM
Cc1ccccc1N1C(=O)c2cccc3cccc(c23)C1=O	Sfp inh 50µM (no result: ALDH1A1 inh)
CCOC(=O)c1ccc(N2C(=O)C(C)=C(C)C2=O)cc1	none
COc1cccc(C=NCCCN=Cc2cccc(OC)c2O)c1O	RORg inh 7.94µM (no result: ALDH1A1 inh)
NC(=O)c1ccc(-c2nc(-c3ccc4c(c3)OCO4)c(-c3ccccn3)[nH]2)cc1	ALDH1A1 inh inconclusive (no result: PLK1 PBD inh)
Cc1c(Cl)c(-c2n[nH]c(=S)n2CC(C)C)nn1C	VP16 counter inconclusive, RORg inh 12.6µM, ALDH1A1 inh inconclusive
COc1cc(/C=C2\C(=N)N3N=CSC3=NC2=O)ccc1OS(=O)(=O)c1ccccc1[N+](=O)[O-]	PLK1 PBD inh 27µM (no result: ALDH1A1 inh)
CCCCNC(=S)N/N=C/c1ccc(C#N)cc1	VP16 counter inconclusive
Cc1cccc(C)c1NC(=O)C1(C)CSCC(=O)N1CCc1ccccc1F (configuration not stated)	none (no result: VP16 counter, RORg inh, Sfp inh, ALDH1A1 inh)
OC(c1ccc(F)cc1)c1nc(-c2cc3ccccc3o2)cs1 (configuration not stated)	none (no result: VP16 counter, RORg inh, Sfp inh, ALDH1A1 inh)
Cc1cccc(N(C)C(=O)CCS(=O)(=O)c2cccc3nonc23)c1	ALDH1A1 inh inconclusive
CC(=O)Nc1ccc(S(=O)(=O)Oc2cccc(/C=N/N=C3/NC(=O)C(CC(=O)O)S3)c2)cc1 (configuration not stated)	PLK1 PBD inh inconclusive, ALDH1A1 inh 7.5µM
COC(=O)CC(NC(=S)NC(=O)c1ccccc1)c1ccc(Br)cc1 (configuration not stated)	VP16 counter inconclusive, RORg inh 13µM (no result: ALDH1A1 inh)
COc1ccc(C(=O)/C=C/c2ccc(O)cc2)c(O)c1CC=C(C)C	VP16 counter 7.9µM, RORg inh 4µM
COc1cccc(N(CC(=O)Nc2ccccc2C)S(C)(=O)=O)c1	none
COc1cc(/C=C(\C#N)C(=O)c2ccc(O)c(O)c2)cc(I)c1O	ALDH1A1 inh inconclusive (no result: VP16 counter, RORg inh, Sfp inh)
CC(=O)O[C@@H]1C(=O)[C@@]2(C)[C@H](O)C[C@H]3OC[C@]3(OC(C)=O)[C@@H]2[C@H](OC(=O)c2ccccc2)[C@@]2(O)C[C@H](OC(=O)[C@@H](O)[C@@H](NC(=O)c3ccccc3)c3ccccc3)C(C)=C1C2(C)C (stereo in doubt)	RORg inh inconclusive, Sfp inh inconclusive (no result: PLK1 PBD inh)
COc1ccc(NC(=S)Nc2ccc(F)cc2)c(OC)c1	none (no result: VP16 counter, RORg inh, Sfp inh, ALDH1A1 inh)
CNc1ncnc2c1ncn2[C@@H]1O[C@H](COP(=O)(O)O)[C@@H](O)[C@H]1O	none (no result: VP16 counter, RORg inh, PLK1 PBD inh)
COCCn1nnnc1C(c1ccc(C)cc1)N1CCN(Cc2ccc3c(c2)OCO3)CC1 (configuration not stated)	RORg inh inconclusive, PLK1 PBD inh 23.8µM
O=C(CSc1ccsc1[N+](=O)[O-])NCCc1ccc(Cl)cc1	none
Cc1ccc(/C(=N\S(=O)(=O)c2ccc(Br)cc2)Nc2ccccc2C)cc1	none (no result: ALDH1A1 inh)
Cc1ccccc1-c1noc(N)c1C#N	VP16 counter inconclusive, RORg inh 5.62µM
CC[C@H](C)[C@H](NC(=O)CNC(=O)[C@@H](NC(=O)[C@@H](NC(=O)[C@H](Cc1ccc(O)cc1)NC(=O)[C@H](CC(C)C)NC(=O)[C@H](C)NC(=O)[C@H](CCC(N)=O)NC(=O)CNC(=O)[C@@H]1CCCN1C(=O)CNC(=O)[C@H](Cc1ccccc1)NC(=O)[C@H](Cc1cnc[nH]1)NC(=O)[C@@H](NC(=O)CNC(=O)[C@H](CCCNC(=N)N)NC(=O)[C@H](CCCNC(=N)N)NC(=O)[C@@H](NC(=O)[C@H](CC(N)=O)NC(=O)[C@@H](N)CS)[C@@H](C)O)[C@@H](C)CC)[C@@H](C)O)[C@@H](C)O)C(=O)O	none (no result: PLK1 PBD inh, ALDH1A1 inh)
CCCCC(=O)Nc1ccc(C(=O)NNC(=S)NC(=O)c2cccs2)cc1	VP16 counter 8.91µM, RORg inh 7.94µM, ALDH1A1 inh 25.1µM
CC(C)[C@@H](CC(=O)N[C@@H]1CCNC[C@H]1C(=O)N[C@H](CC(=O)N[C@@H](CCC(=O)O)CC(=O)O)Cc1c[nH]c2ccccc12)NC(=O)C[C@H](Cc1ccccc1)NC(=O)[C@@H]1CNCC[C@H]1N	none (no result: PLK1 PBD inh)
S=P(c1ccc(N2CCOCC2)cc1N1CCOCC1)(N1CCOCC1)N1CCOCC1	Sfp inh 35.5µM, PLK1 PBD inh 21.2µM, ALDH1A1 inh 28.2µM
COC(=O)[C@@H]1C[C@@H]2CC[C@@H](O)C[C@@H]2N1CC1CCCCC1	ALDH1A1 inh inconclusive (no result: PLK1 PBD inh)
O=C(NCC1CCCN(Cc2ccc3nonc3c2)C1)c1cccc(C(F)(F)F)c1 (configuration not stated)	none
COCc1cc(C)nc(SCc2ccc(Cl)cc2)c1C#N	none (no result: ALDH1A1 inh)
CCN1CCN(CCCN(Cc2ccco2)C(=S)Nc2ccccc2Cl)CC1	none
Oc1cccc2ccc(/C=C/c3ccccc3Br)nc12	VP16 counter 3.2µM, RORg inh 4µM (no result: ALDH1A1 inh)

Assay outcomes: PubChem, National Center for Advancing Translational Sciences (NCATS)
